Assay [1] in a line: liver-stage malaria parasite growth inhibition, primary screen, cell-based, HepG2, luciferase luminescence, HepG2 viability (AID 624349; in the data active = parasite load remaining mostly below about 12%, no sharp cut-off; inactive = mostly above about 10%;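 also: 100% = mean of DMSO negative control wells on the same plate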). Conditions: P. berghei liver stage in HepG2, luciferase luminescence, concentration not given here; parasite load remaining: stronger effect = lower value; viability: measured here: HepG2 viability without parasites.
Assay [2] is described as follows: sensitizers of A549 cells to miR-34 induction, primary screen, imaging, A549 dox-inducible miR-34, nuclei and caspase counts (AID 1347080). The settings on record: A549 miR-34 inducible, Hoechst nuclei count, 48 h.
A short description of assay [3]: survival rescue of mitochondrial mutant cells in low glucose, primary screen, MELAS cybrids, Rieske KO mouse fibroblasts, CellTiter-Glo (AID 1508586;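 active = mean z-score across replicates of 1.96 or higher in either the MELAS or the Rieske mutant cell line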;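 also: z relative to plate mean and SD of compound and empty wells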). On the technique in general: ATP-based viability assays read luminescence as a measure of living cells.
Assay [4] is described as follows: viability rescue of complex I mutant cybrids, primary screen, cell-based, galactose medium, ATP luminescence (AID 1645843;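 active = z-score of at least 1.8 in each of two replicates, scored against plate mean and spread of sample wells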;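 also: positive z means more ATP and so rescue of galactose-driven cybrid death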). The settings on record: complex I mutant cybrid cells, 72 h, stronger effect = higher value.
A short description of assay [5]: hESC survival regulators, cell-based (AID 493140; call rule not given here;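 also: cells exposed to compounds for four days before counting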). The settings on record: human embryonic stem cell survival screen; stronger effect = higher value.
Where [6] appears, read: stronger effect = lower value, cell number ratio, induced over uninduced.
[7] abbreviates: measured here: relative caspase fold change +Dox/-Dox.
[8] abbreviates: measured here: total cells with miR-34 induction, stronger effect = lower value.
The mark [9] stands for this setting: measured here: total cells without miR-34 induction.
The mark [10] stands for this setting: MELAS cybrid survival, CellTiter-Glo 48 h, stronger effect = higher value.
Where [11] appears, read: Rieske KO mouse fibroblast survival, CellTiter-Glo 72 h.

For orientation: viability means a read-out of living cells in per cent, often relative to untreated cells.

Molecules are shown by their SMILES. “And” between values parts separate entries of the source, which are not always exact repeats. Equal values may be shown once. The source made the active and inactive calls.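 The calls were made as follows, unless noted: active = compounds whose cell count with miR-34 switched on is under 0.7 times the count with it off; inactive = the rest.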

Regarding `CO[C@H]1[C@@H]([C@@]2(C)O[C@@H]2CC=C(C)C)[C@]2(CC[C@H]1OC(=O)/C=C/C=C/C=C/C=C/C(=O)O)CO2`, in assay [1], the parasite load remaining was 21% (inactive). In addition, in assay [1], the viability was found to be 104%. The fold change was 0.953 (inactive) in assay [2] (setting [6]) and 1.44 in assay [2] (setting [7]). Besides, the cell count in assay [2] (setting [8]) worked out at 6670; in assay [2] (setting [9]) it was 7000. For the same compound, the z-score in assay [3] (setting [10]) was 0.116 (inactive); in assay [3] (setting [11]), -0.135; in assay [4] it was -0.585 (inactive).
For the compound `Cc1c(N)nc([C@H](CC(N)=O)NC[C@H](N)C(N)=O)nc1C(=O)N[C@@H](C(=O)N[C@H](C)[C@@H](O)[C@H](C)C(=O)N[C@@H](C(=O)NCCc1nc(-c2ncc(C(=O)NCCC[S+](C)C)s2)cs1)[C@@H](C)O)[C@@H](O[C@@H]1O[C@@H](CO)[C@@H](O)[C@H](O)[C@@H]1O[C@@H]1O[C@H](CO)[C@@H](O)[C@@H](OC(N)=O)[C@@H]1O)c1cnc[nH]1`, the parasite load remaining in assay [1] was 89.5% (inactive). Besides, the viability in assay [1] is 111%. The fold change in assay [2] (setting [6]) was 0.865 (inactive); in assay [2] (setting [7]), 1.1. Besides, the values for the cell count in assay [2] (setting [8]) and in assay [2] (setting [9]) were 4410 and 5100, respectively. Further, the z-score in assay [3] (setting [10]) was -1.31 (inactive); in assay [3] (setting [11]), -1.18; in assay [4] it was -1.23 (inactive).
As for `CC#CCC(C)[C@H](O)/C=C/[C@@H]1[C@H]2C/C(=C/CCCC(=O)O)C[C@H]2C[C@H]1O` (some centres not stated), the parasite load remaining in assay [1] was 12.8% (inactive). For the same compound, the viability in assay [1] came out at 77.5%. Further, the fold change in assay [2] (setting [6]) is 0.876 (inactive); in assay [2] (setting [7]), 1.59. Moreover, the cell count in assay [2] (setting [8]) was found to be 8850; in assay [2] (setting [9]), 10100. Moreover, the z-score in assay [3] (setting [10]) was -0.239 (inactive); in assay [3] (setting [11]) it was -0.923; in assay [4], 0.275 (inactive).
For `CC[C@H]1OC(=O)[C@H](C)[C@@H](O[C@H]2C[C@@](C)(OC)[C@@H](O)[C@H](C)O2)[C@H](C)[C@@H](O[C@@H]2O[C@H](C)C[C@H](N(C)C)[C@H]2O)C(C)(O)C[C@@H](C)CN(C)[C@H](C)[C@@H](O)[C@]1(C)O` (some centres not stated), the parasite load remaining in assay [1] is 18.4% (inactive). For the same compound, the viability in assay [1] worked out at 65.5%. Besides, the fold change in assay [2] (setting [6]) is 0.876 (inactive); in assay [2] (setting [7]), 1.13. For the same compound, the results for the cell count in assay [2] (setting [8]) and in assay [2] (setting [9]) were 9530 and 10900, respectively. Also, the z-score in assay [3] (setting [10]) is -0.337 (inactive) and 0.0634 (inactive); in assay [3] (setting [11]), -0.912 and -0.719; in assay [4], 0.015 (inactive).
As to `COC(=O)c1ccc(=O)c2nc3/c(=C/O)c(O)cc(=O)c3[nH]c12`, the parasite load remaining in assay [1] was 91.5% (inactive). In addition, the viability in assay [1] stood at 96.5%. The results for the fold change in assay [2] (setting [6]) and in assay [2] (setting [7]) were 0.984 (inactive) and 1.28, respectively. For the same compound, the cell count in assay [2] (setting [8]) came out at 3340; in assay [2] (setting [9]), 3400. The values for the z-score in assay [3] (setting [10]), in assay [3] (setting [11]) and in assay [4] were 0.379 (inactive), -0.491 and -0.55 (inactive), respectively.
With `CN1C[C@H](C(=O)N[C@]2(C)O[C@@]3(O)[C@@H]4CCCN4C(=O)[C@H](Cc4ccccc4)N3C2=O)CC2c3cccc4[nH]cc(c34)C[C@H]21` (some centres not stated), the parasite load remaining in assay [1] is 81.9% (inactive) and 39.4% (inactive). Besides, the viability in assay [1] is 69.3% and 96.5%. Moreover, the fold change in assay [2] (setting [6]) is 0.973 (inactive) and 0.855 (inactive); in assay [2] (setting [7]) it was 1.1 and 1.21. Further, the cell count in assay [2] (setting [8]) is 7780 and 9120; in assay [2] (setting [9]), 8000 and 10700. Besides, the z-score in assay [3] (setting [10]) is -0.956 (inactive); in assay [3] (setting [11]) it was -0.402; in assay [4] it was 0.325 (inactive).
For the compound `COC(=O)c1ccccc1O`, the parasite load remaining in assay [1] is 53.2% (inactive). The viability in assay [1] came to 98%. For the same compound, the fold change was 0.851 (inactive) in assay [2] (setting [6]) and 1.32 in assay [2] (setting [7]). For the same compound, the cell count in assay [2] (setting [8]) came out at 10100; in assay [2] (setting [9]), 11800. The z-score was -0.407 (inactive) in assay [3] (setting [10]), -0.367 in assay [3] (setting [11]) and 0.47 (inactive) in assay [4].
Regarding `CNC1(C)[C@H]2CC[C@H](C2)C1(C)C` (some centres not stated), in assay [1], the parasite load remaining is 95.3% (inactive). The viability in assay [1] was 108%. The fold change in assay [2] (setting [6]) was 0.905 (inactive); in assay [2] (setting [7]), 1.29. In addition, the cell count in assay [2] (setting [8]) is 9940; in assay [2] (setting [9]), 11000. Also, the z-score in assay [3] (setting [10]) was 0.54 (inactive); in assay [3] (setting [11]) it was -0.569; in assay [4], 0.66 (inactive).
For the compound `C[N+](C)(C)[C@@H](Cc1c[nH]c(=S)[nH]1)C(=O)[O-]`, in assay [1], the parasite load remaining is 52.4% (inactive). In addition, the viability in assay [1] is 234%. Also, the fold change in assay [2] (setting [6]) was 0.872 (inactive); in assay [2] (setting [7]), 1.27. Besides, the cell count in assay [2] (setting [8]) stood at 9810; in assay [2] (setting [9]), 11300. Besides, the z-score in assay [3] (setting [10]) is -0.462 (inactive); in assay [3] (setting [11]) it was -0.623; in assay [4] it was 0.805 (inactive).
As for `O[C@H]1[C@H](O)[C@@H](O)[C@@H]2O[C@@H]2[C@@H]1O`, in assay [1], the parasite load remaining is 29.7% (inactive). Further, in assay [1], the viability amounted to 72%. The fold change is 0.828 (inactive) in assay [2] (setting [6]) and 1.47 in assay [2] (setting [7]). The cell count turned out to be 9740 in assay [2] (setting [8]) and 11800 in assay [2] (setting [9]). For the same compound, the z-score is 0.534 (inactive) in assay [3] (setting [10]), 0.1 in assay [3] (setting [11]) and 0.2 (inactive) in assay [4].
Turning to `O=C(OC1CC2CC3C[C@@H](C1)N2CC3=O)c1c[nH]c2ccccc12` (some centres not stated), the parasite load remaining in assay [1] is 57.9% (inactive). Besides, the viability in assay [1] was determined as 134%. For the same compound, the fold change in assay [2] (setting [6]) is 0.838 (inactive); in assay [2] (setting [7]), 1.48. The cell count is 8850 in assay [2] (setting [8]) and 10600 in assay [2] (setting [9]). Further, the z-score is -0.0411 (inactive) in assay [3] (setting [10]), -0.329 in assay [3] (setting [11]) and 1.09 (inactive) in assay [4].
As for `CNC(=C[N+](=O)[O-])NCCSCc1csc(CN(C)C)n1`, the survival in assay [5] was 4.67 (inactive). In addition, the fold change in assay [2] (setting [6]) is 0.834 (inactive) and 1.04 (inactive); in assay [2] (setting [7]), 1.65 and 0.659. In addition, the cell count is 8750 and 8440 in assay [2] (setting [8]); 10500 and 8100 in assay [2] (setting [9]). Further, the z-score was -0.241 (inactive) in assay [3] (setting [10]), -0.0279 in assay [3] (setting [11]) and 0.825 (inactive) in assay [4].

Values taken from PubChem BioAssay.
